Screens (PubChem BioAssay)
Sfp inh: blocks B. subtilis Sfp PPTase activity; Q9F4F7; Biochemical Sfp PPTase activity, qHTS; Potency, µM, inactives show largest response in the series, negative = inhibition, actives largely listed as inhibitors; 310,000 tested, 3.5% active; AID 1490;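 further: the enzyme is Sfp with the accession as filed and its product quenches rhodamine fluorescence; 0% = enzyme reaction without inhibitor and -100% = no enzyme wells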
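Reaction rates are the 30-min fluorescence difference (ex 525, em 598 nm) in wells containing 15 nM Sfp, 5 uM rhodamine-CoA and 12.5 uM BHQ-2-YbbR at pH 7.6 with 10 mM MgCl2.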
PLK1 PBD block: PLK1 (human) polo-box domain binding inhibition. Potency, µM, for the others: max response, negative = inhibition, actives largely listed as inhibitors. 360,000 tested, 2.8% active. P53350. Plk1 PBD binding of FITC phosphopeptide, fluorescence polarization; further: series mostly up to about 57 µM; nearly all actives have a fitted effect of over 65% in size
Target sequence (P53350 whole entry, looked up, the tested form may be a part): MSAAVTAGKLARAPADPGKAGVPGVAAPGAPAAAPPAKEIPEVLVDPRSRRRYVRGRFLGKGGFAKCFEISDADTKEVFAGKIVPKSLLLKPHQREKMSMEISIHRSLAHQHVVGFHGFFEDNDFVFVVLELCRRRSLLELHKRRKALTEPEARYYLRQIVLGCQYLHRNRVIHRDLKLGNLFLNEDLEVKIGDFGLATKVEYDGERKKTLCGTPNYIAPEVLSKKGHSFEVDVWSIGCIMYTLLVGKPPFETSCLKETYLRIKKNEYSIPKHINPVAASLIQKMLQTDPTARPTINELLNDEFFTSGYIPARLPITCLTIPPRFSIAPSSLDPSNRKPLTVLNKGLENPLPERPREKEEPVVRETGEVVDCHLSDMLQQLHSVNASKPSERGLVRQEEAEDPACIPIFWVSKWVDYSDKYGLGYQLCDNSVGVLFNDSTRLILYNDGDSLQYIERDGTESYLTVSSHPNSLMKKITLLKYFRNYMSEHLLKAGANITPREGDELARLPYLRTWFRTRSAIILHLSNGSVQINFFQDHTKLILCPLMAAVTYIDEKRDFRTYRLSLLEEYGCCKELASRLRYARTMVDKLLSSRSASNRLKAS
VDR inhibitor: inhibitors of human vitamin D receptor. P11473. VDR-SRC2-3 peptide fluorescence polarization, 2 h. Potency, µM, for the others: max response, negative = inhibition, hits mostly inhibitors. 400,000 tested, 0.93% active. AID 504847
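Signal is fluorescence polarization, reporting how far test compounds block the interaction of VDR with the SRC2-3 coregulator peptide after a 2 h room-temperature incubation.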
12-LOX inh: inhibitors of human 12S-lipoxygenase ALOX12 | P18054 | purified 12hLO, xylenol orange hydroperoxide absorbance | Potency, µM (doses to about 108 µM), without a hit: top-dose activity change, negative = inhibition, hits mostly inhibitors | 580,000 tested, 1.1% active
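Purified human 12hLO at 150 nM in 25 mM Hepes, 0.01% Triton X-100, pH 7.0, preincubated 15 min at room temperature with compound. Reaction started with 40 uM arachidonic acid, 30 min at room temperature. Hydroperoxide measured by Fe-xylenol orange, 573/405 nm absorbance ratio.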
Numbers without * were called inactive; u = inconclusive; x = no result given; [ ] = another dose, or the depositor's remark. Hits are enriched below; roughly 4.2% of the tested compounds scored in any of these assays. The call rests on the fitted dose curve; in most records, active means well fitted curve in the direction sought with a large enough effect; inconclusive means small, poorly fitted or top-dose-only effect, or another doubt; inactive means no such curve, though single readings can be large; an effect the other way counts as inactive or inconclusive. Unless noted, on the % scale 0 is the no-effect control and ±100 the full control effect; potency means the concentration at half of the fitted maximal effect.

SMILES	Sfp inh	PLK1 PBD block	VDR inhibitor	12-LOX inh
CCc1cccc(C)c1NC(=S)N1CCCCC1c1cccnc1 (configuration not stated)	18.2%	-4.8%	-4.0%	5.7%
CC(=O)O[C@@H]1C[C@@]2(C)[C@@H](CC[C@H]2[C@@H](C)/C=C\CC(C)C)C2=C[C@@H](O)[C@@]3(O)C[C@@H](O)[C@H](O)C[C@]3(CO)[C@]21O	x	x	x	-13.2%
CCOC(=S)SCC(=O)Nc1nc(C)c(C)s1	56.2µM*	u	u	6.7%
COCCCNS(=O)(=O)c1ccc(Oc2ncc(C(F)(F)F)cc2Cl)cc1	-23.8%	-6.3%	10.4%	0.0%
O=C(CSc1nnc(-c2cccnc2)n1Cc1ccco1)NCc1ccc2c(c1)OCO2	-4.2%	-3.3%	5.3%	-10.2%
Cc1ccc(-c2cc(C(=O)N3CCCCC3)c3cc(Br)ccc3n2)o1	x	x	x	8.91µM*
O=C(O)c1ccccc1C(=O)Nc1ccc(-n2nc(C(F)(F)F)cc2C(F)(F)F)cc1	10.2%	3.8%	-1.6%	u
CCc1nc2ccc(C(=O)NCCc3ccco3)cc2nc1CC	-7.6%	-19.5%	-4.5%	x
O=S(=O)(Nc1nc(-c2sccc2Cl)cs1)c1cc(Cl)ccc1Cl	-23.5%	16.8µM*	u	x
Cc1ccc(C(=O)Oc2cc(-c3ccccc3)no2)cc1	-0.1%	-15.1%	2.7%	204.3%
CCN(c1ccccc1)c1nc(C#N)nc(N(CC)c2ccccc2)n1	-6.2%	21.2µM*	u	6.2%
COc1cc(S(=O)(=O)N2CCN=C2c2ccccc2)c(OC)cc1Cl	10.3%	0.1%	6.2%	-3.1%
O=C(CSc1nnc(-c2ccncc2)n1Cc1ccco1)Nc1ccccc1Cl	44.7µM*	-2.8%	11.2%	-15.5%
O=C(c1ccccc1F)N1CCc2nc(C3CC3)nc(-c3ccc(Cl)cc3)c2CC1	x	x	x	19.9%
Cc1ccccc1C1(CC(=O)N2CCN(C)CC2)CC(=O)N(Cc2ccncc2)C1=O (configuration not stated)	x	x	x	0.5%
CCSc1nnc2n(C)c(=O)c3c(n12)-c1ccccc1CC31CCCCC1	x	x	x	0.7%
COc1cccc(C(=O)CSc2nnnn2C)c1	50.1µM*	-3.2%	u	u
Cc1ccccc1CNC1CCCCC1	6.0%	u	3.7%	-6.5%
CSc1oc(-c2cccs2)nc1S(=O)(=O)c1ccccc1	89.1µM*	u	-21.2%	-6.0%
COc1ccc(/C=N/c2oc(-c3ccccc3)cc2C#N)cc1OC	79.4µM*	u	17.7%	100.7%
COc1ccccc1C(=O)NCCNC(=O)c1ccco1	6.9%	26.7µM*	4.4%	-2.3%
COCCn1c(SCC(=O)N2CCCC2)nnc1C(C)C	22.0%	-1.1%	-3.9%	0.0%
O=C(Nc1ccccc1Cl)C(Cl)C(=O)c1ccccc1 (configuration not stated)	13.2%	1.68µM*	-10.8%	20µM*
N#Cc1c(-c2ccco2)cc(C2CC2)nc1N	31.6µM*	-6.5%	-8.0%	-28.8%
COc1ccc(Cl)cc1NC(=O)c1c(NCc2cccnc2)sc2c1CCCC2	x	x	u	1.0%
SMILES	Sfp inh	PLK1 PBD block	VDR inhibitor	12-LOX inh
CN(C)CCN1CCN(C2CN(Cc3cn(Cc4cccc(C(F)(F)F)c4)nn3)S(=O)(=O)C2)CC1 (configuration not stated)	x	-5.3%	x	u
O=C(COc1ccc(F)cc1Cl)Nc1nc(-c2ccccn2)cs1	x	x	x	5.5%
CC(=O)Nc1ccc(CN2CCn3c(nnc3C3CCNCC3)C2)cc1	x	x	x	11.2µM*
CC1OC(OC2C(OC3C(O[C@H]4CC[C@]5(C)C6C=C[C@]78OC[C@@]9(CC[C@@H](C)[C@H](C)C97)[C@H](O)C[C@@]8(C)[C@]6(C)CC[C@H]5C4(C)C)OC(C)C(O)C3O)OC(CO)C(O)C2O)C(O)C(O)C1O (some centres not stated)	79.4µM*	x	x	x
CCC(C)CCCCC(=O)NC(CCN)C(=O)NC(C(=O)NC(CCN)C(=O)NC1CCNC(=O)C(C(C)O)NC(=O)C(CCN)NC(=O)C(CCN)NC(=O)C(CC(C)C)NC(=O)C(Cc2ccccc2)NC(=O)C(CCN)NC1=O)C(C)O (configuration not stated)	28.2µM*	x	-0.4%	x
CCCn1c2c(c(=N)c3c1CCC3)CCC2	-0.1%	2.6%	-16.8%	0.0%
